Records with an inconclusive call do not appear. Where a call stands in place of a potency, no number is given. Active and inactive are the calls of the source. The call rests on the fitted dose curve; in most records, active means well fitted activation curve with a large enough effect; inconclusive means small, poorly fitted or top-dose-only effect; inactive means flat fitted curve, though single readings scatter.

The experiment in a line: Cell viability assay for measurement of the protective activity of small molecules against cell death caused by Zika virus infection in human astrocytoma cells. The conditions noted are these: SNB-19 Zika virus cytoprotection, ATP luminescence, 72 h; series mostly up to 46.1 µM. The text has this: National Center for Advancing Translational Sciences [NCATS] Johns Hopkins University School of Medicine Florida State University Assay Overview: Zika virus infection causes cell death in certain cell types including human neural progenitor cells (hNPCs), astrocytes, and astrocytoma cell line (SNB-19). This cell viability assay measures the ATP content (level) in human astrocytoma cells (SNB-19) using a luminescence readout that is proportional to viable cell numbers. Decrease in the luminescence signal after Zika virus infection indicates the cell death caused by Zika virus. Small molecule inhibitors […] the decreased luminescence signal after Zika virus infection, indicating the protective effect of that small molecule on the cell death caused by Zika virus infection. This observed protective effect of small molecules against Zika virus induced cell death may result from inhibition of virus replication or cellular response to the virus infection.
Assay Protocol Summary: The medium for SNB-19 cells is composed of RPMI 1640 (ATCC, Cat.# 30-2001), 10% fetal bovine serum (FBS) (GE healthcare Life Sciences, Cat.# SH30071.03), and 1% Pen/Strep (Gibco, Cat.# 15140-122). The ATP content assay kit (PerkinElmer, Cat.# 6016731) was used to determine cell viability. The reagent was reconstituted and prepared as described by the manufacturer. Cells were seeded in 384- or 1536-well assay plates and cultured at 37 C with 5% CO2 for 16 to 20 hours. The typical cell seeding density in the 1536-well plate assay is 250 cells/well in 3ul medium for SNB-19 cells in tissue culture treated plates. Compounds were added to cells and incubated for one hour before addition of ZIKV solution to cells (2 FFU/cell). After incubation at 37 C with 5% CO2 for 72 hours, the reagent mixture of the ATP content assay kit was added to each well, followed by incubation at room temperature for 10 minutes. The luminescence intensity of the assay plates was measured using a ViewLux plate reader (PerkinElmer). […] The percentage inhibitions of the decreased cell viability by small molecule inhibitors were then calculated.
In the case of `C=CCCCCCCCCC(=O)O`, the Potency entry is “inactive”. With `Cc1ccc(O)c(-n2nc3ccccc3n2)c1` the entry was “inactive”; with `CC(C(=O)O)c1ccc(C(=O)c2ccccc2)s1` (stereo not given), “inactive”; with `COc1ccc(-c2cc(=O)c3c(O)cc(O)cc3o2)cc1O`, “inactive”. For the molecule `C[C@@H]1CCN(C(=O)CC#N)C[C@H]1N(C)c1ncnc2[nH]ccc12`, the Potency result is “inactive”. As for `COc1ccc2nc(NC(=O)Nc3ccccc3)sc2c1`, the Potency result is “inactive”. With `Cc1cc(O)c2c(c1)C(=O)c1cc(O)cc(O)c1C2=O`, the Potency result is “inactive”. To `OCc1ccc(-c2ccc(-c3ccc(CO)s3)o2)s1` belongs “inactive”; to `O=c1c(-c2ccc(O)cc2)coc2cc(O)ccc12`, “inactive”; to `Nc1nc2ccc([N+](=O)[O-])cc2s1`, “inactive”.

As to `CCCCCCCC/C=C/C(=O)O`, the Potency entry is “inactive”. In the case of `O=C(Nc1cc2cc[nH]c2cn1)c1ccccc1`, the Potency result was “inactive”. As to `CCCCC1C(=O)N(c2ccccc2)N(c2ccc(O)cc2)C1=O` (stereo not given), the Potency is 19.5 µM (active). Regarding `O=c1cc(-c2ccccc2)oc2cc(O)c(O)c(O)c12`, the Potency result was “inactive”. With `CCCCCCOc1ccccc1C(N)=O` the entry was “inactive”; with `CNC1[C@H](O)C(O[C@@H]2C(O)C(O[C@H]3O[C@H]([C@@H](C)NC)CC[C@H]3N)[C@@H](N)C[C@H]2N)OC[C@]1(C)O` (stereo not given in full), “inactive”; with `CCOC1OC(=O)C[C@H]1NC(=O)[C@@H]1CCCN1C(=O)[C@@H](NC(=O)c1ccc(N)c(Cl)c1)C(C)(C)C` (stereo not given in full), “inactive”. Turning to `CC(=O)Nc1ccc([C@H](C)C(=O)Nc2ncc(C(C)C)s2)cc1`, the Potency was 6.15 µM (active). With `O=c1c(-c2ccc(O)cc2)coc2cc(OC3O[C@H](CO)[C@H](O)[C@H](O)[C@H]3O)cc(O)c12` (stereo not given in full), the Potency entry was “inactive”. To `O=C1C(Cl)=C(NCCN2CCOCC2)C(=O)c2ncccc21` belongs “inactive”; to `CC(=O)Oc1ccccc1C(=O)Nc1ncc([N+](=O)[O-])s1`, 31.6 µM (active); to `CC(C(=O)O)c1ccc(-c2ccccc2)c(F)c1` (stereo not given), “inactive”. With `O=C(O)[C@@H](c1ccc(OCc2ccc3ccccc3n2)cc1)C1CCCC1`, the Potency result was “inactive”.

`Cc1cccc(C#Cc2ccccc2)n1`: the Potency entry is “inactive”.

In the case of `C[C@H](NC(=O)C(=O)Nc1ccccc1C(C)(C)C)C(=O)N[C@@H](CC(=O)O)C(=O)COc1c(F)c(F)cc(F)c1F`, the Potency is 0.489 µM (active). As to `Cc1c(NC(=O)c2ccc(C(C)(C)C)cc2)cccc1-c1cn(C)c(=O)c(Nc2ccc(C(=O)N3CCOCC3)cc2)n1`, the Potency was 21.8 µM (active).

With `O=C(Nc1ccc([N+](=O)[O-])cc1Cl)c1cc(Cl)ccc1O`, the Potency was 1.55 µM (active).

As for `Cc1oncc1C(=O)Nc1ccc(C(F)(F)F)cc1`, the Potency result was “inactive”. With `Nc1ccc(-c2ccc3ccccc3n2)cc1`, the Potency result was “inactive”. To `O=C(O)Cc1ccc(-c2ccccc2)cc1` belongs “inactive”. Turning to `O=c1[nH]nc(Sc2ncc([N+](=O)[O-])s2)n1-c1ccc2c(c1)OCCO2`, the Potency is 6.15 µM (active). To `O=c1c2ccccc2nc2n1CCc1c-2[nH]c2ccccc12` belongs “inactive”. Consider `CC(=NNC(=S)N1CCC1)c1ccccn1`, for which the Potency was 0.69 µM (active).

Regarding `Oc1cc(O)cc(/C=C/c2ccc(O)c(O)c2)c1`, the Potency entry is “inactive”. For `Cc1cc(O)c2ccccc2c1O`, the Potency result is “inactive”. For the molecule `O=C(OCc1ccccc1)c1ccc(O)cc1`, the Potency result is “inactive”.

Take `COc1ccc(C=CC(=O)Nc2ccccc2C(=O)O)cc1OC`: the Potency entry was “inactive”. With `O=C(O)CCC(=O)c1ccc(-c2ccccc2)cc1` the entry was “inactive”.

On to `CC(=O)OC(C)OC(=O)C(C)c1ccc(-c2ccccc2)c(F)c1` (stereo not given), for which the Potency entry was “inactive”.

`O=S(=O)(O)c1ccc2nc(-c3ccccc3)[nH]c2c1`: the Potency entry is “inactive”.

Source of the values: PubChem BioAssay AID1224854 (National Center for Advancing Translational Sciences (NCATS), 2016).
